Many of the other results were omitted from the sample, so hits are more common in it than they were.
Giardia FBPA inh: Giardia lamblia aldolase inhibition. Potency, µM (top dose mostly 59.6 µM), inactives show at the highest dose activity, negative = inhibition, most hits filed as inhibitors. 290,000 compounds, 0.71% hits. A8B2U2. AID 2451. purified Giardia FBPA; note: potency is the fitted concentration of half-maximal effect; % is set by controls: 0 for no effect and ±100 for the full control effect; nearly all actives have a fitted effect of over 55% in size
Target sequence (A8B2U2 whole entry, looked up): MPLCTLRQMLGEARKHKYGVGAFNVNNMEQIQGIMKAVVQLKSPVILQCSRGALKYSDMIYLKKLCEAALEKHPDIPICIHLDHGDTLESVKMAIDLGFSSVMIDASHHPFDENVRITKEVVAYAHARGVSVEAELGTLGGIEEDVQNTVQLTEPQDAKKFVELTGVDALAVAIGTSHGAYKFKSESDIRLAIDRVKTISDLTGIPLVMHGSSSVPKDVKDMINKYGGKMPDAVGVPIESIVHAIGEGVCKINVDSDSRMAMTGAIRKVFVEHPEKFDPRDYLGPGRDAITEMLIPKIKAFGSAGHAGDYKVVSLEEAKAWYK
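Giardia FBPA (40 nM reagent) was preincubated 10 min at RT with compound (up to 57.5 uM final), then substrate plus GAPDH/TPI/NAD/arsenate coupling system with diaphorase/resazurin was added; resorufin fluorescence (525/598 nm) was read after 20 min.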
LmPK inhibitor: inhibitors of Leishmania mexicana pyruvate kinase; purified LmPK, Kinase-Glo ATP luminescence, 1 h; Potency, µM (top dose mostly 57.5 µM), for inactives: top-dose activity change, negative = inhibition, actives largely listed as inhibitors; AID 1721; 290,000 compounds, 0.37% hits; Q27686; note: potency is the fitted concentration of half-maximal effect; % is set by controls: 0 for no effect and ±100 for the full control effect
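Pyruvate kinase activity monitored as ATP production (luciferase luminescence). Conditions: 0.1 nM enzyme, 0.5 mM PEP, 0.1 mM ADP, 1 h, RT; normalized against uninhibited and no-enzyme wells.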
RE007 growth inh: less growth of the S. pombe RE007 Vpr strain; S. pombe RE007 Vpr strain, BacTiter-Glo ATP luminescence, 24 h; 360,000 compounds, 0.21% hits; Potency, µM (doses to about 92.2 µM), without a hit: at the highest dose activity change, negative = less growth, actives largely listed as inhibitors; AID 651644; active = well fitted falling curve with a large enough effect; inconclusive = small, poorly fitted or top-dose-only effect; inactive = no such curve, though single readings can be large or run the other way; note: potency is the fitted concentration of half-maximal effect; % is set by controls: 0 for no effect and ±100 for the full control effect; nearly all actives have a fitted effect of over 50% in size
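Fission yeast strain RE007, carrying one chromosomally integrated HIV-1 vpr copy, was seeded at OD 0.01 in PMG+AL medium with 23 nL pinned compound. After 24 h at 30 °C and 99% humidity, viability was read by BacTiter-Glo luminescence.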
Tb PYK inh: T. brucei pyruvate kinase inhibition. Q57TT1. TbPYK enzyme, Kinase-Glo Plus ATP luminescence, 45 min. Potency, µM (series often up to 76.8 µM), for the others: at the highest dose activity, negative = inhibition, most hits filed as inhibitors. 410,000 compounds, 0.12% hits; note: potency is the fitted concentration of half-maximal effect; % is set by controls: 0 for no effect and ±100 for the full control effect; nearly all actives have a fitted effect of over 50% in size
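Readout: single end-point luminescence (Kinase-Glo Plus, 10 min). Reaction conditions were TbPYK/substrate plus 130 uM ADP, 45 min at RT, pH 7.2 TEA buffer. No-enzyme wells served as controls, and data were normalized before concentration-response fitting.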
Cycloheximide cs: affects cycloheximide protein synthesis inhibition readout, counter-screen | 300,000 compounds, 12% hits | max response, % | AID 2314 | cell reporter, cycloheximide protein synthesis inhibition counterscreen; in the data active = max response mostly above about 13%, no sharp cut-off; inactive = mostly below about 14%; note: read at 38.3 µM for the half of the compounds with a filed dose; 0% is about no effect
Shiga inhibitor: blocks Shiga toxin action in Vero cells | Vero cells, Shiga toxin protein synthesis inhibition reporter | inhibition, % at 38.7 µM | 290,000 compounds, 9.2% hits | AID 2315; in the data active = inhibition mostly above about 28%, no sharp cut-off; inactive = mostly below about 43%; note: 0% is about no effect
* hit, by the source's call; ? = inconclusive; nt = no result given; + = active, no number; [ ] = remark or other dose. Unless noted, calls come from the whole dose curve; as a rule, active = well fitted curve in the direction sought with a large enough effect; inconclusive = small, poorly fitted or top-dose-only effect, or another doubt; inactive = no such curve, though single readings can be large; an effect the other way counts as inactive or inconclusive.

SMILES	Giardia FBPA inh	LmPK inhibitor	RE007 growth inh	Tb PYK inh	Cycloheximide cs	Shiga inhibitor
COCCn1c(C(C)C)nc2oc3ccccc3c(=O)c2c1=O	-6%	1%	16%	3%	8	-3
CCOC(=O)C1CCN(C(=O)c2cc3c(=O)n4ccccc4nc3s2)CC1	nt	-8%	7%	1%	23*	35
COc1cc(C(=O)N2CCCCCCC2)ccc1OC1CCN(C(C)=O)CC1	-4%	-7%	-5%	-3%	30*	43*
Nc1ccc2nc(-c3cccc(-c4nc5ccc(N)cc5[nH]4)c3)[nH]c2c1	-21%	-1%	5%	-5%	10	-4
COc1ccc(CN(C)CC(=O)Nc2cccc(S(=O)(=O)N(C)c3ccccc3)c2)c(OC)c1	nt	nt	-16%	4%	nt	nt
Cc1cc(C(=O)Nc2nnc(C(F)(F)F)s2)cs1	?	1%	-26%	2%	18*	9
Clc1ccccc1CNCC1CCC(CNCc2ccccc2Cl)CC1 (stereo unspecified)	-4%	nt	nt	nt	nt	nt
CCCCCc1nnc(NC(=O)C2CCCO2)s1 (stereo unspecified)	-1%	-1%	14%	-6%	44*	67*
Cc1cccc(NC(=O)c2ccc(C(=O)c3ccccc3)o2)c1	-6%	-2%	?	3%	37*	73*
CN1CCN(S(=O)(=O)c2ccc(C(F)(F)F)cc2)C(c2ccccc2)C1 (stereo unspecified)	nt	nt	-4%	-9%	nt	nt
O=c1[nH]c(=S)n(C2CCCCC2)c(O)c1C=NCCN1CCOCC1	-17%	0%	6%	-2%	-2	-4
Cc1ccc2c(c1)cc1c(=O)n(CC(=O)N3CCCCC3)nc(C)n12	nt	nt	nt	-10%	nt	nt
Cc1snc(SCC(=O)c2ccc(Cl)cc2)c1C#N	-5%	1%	-2%	-18%	35*	58*
COc1cccc(C(=O)Nc2nc3c(c(=O)[nH]2)CCCC3)c1	-11%	-11%	-1%	-6%	20*	18
O=C(NC1=NCCS1)c1ccc(Cl)cc1	-9%	1%	-2%	-1%	58*	93*
C[C@@H]1CN([C@@H](C)CO)C(=O)CCCn2nncc2CO[C@H]1CN(C)Cc1ccc(Cl)c(Cl)c1	nt	nt	-6%	-8%	nt	nt
Cc1ccc(N2C(=O)/C(=C/c3cccnc3)SC2=S)cc1	1%	-5%	6%	-1%	6	2
COc1cc(NC(=O)CCc2c(C)noc2C)c(Cl)cc1C(=O)O	nt	nt	-9%	-1%	nt	nt
O=C(COc1ccc(Br)cc1)N1CCCCCC1	4%	8%	9%	8%	14*	44
COc1ccc(N2CCN(C(=O)COC(=O)[C@@H](NC(=O)OCc3ccccc3)C(C)C)CC2)cc1	nt	nt	8%	-6%	nt	nt
CCOC(=O)c1ccc(NC(=O)C(C)Sc2nc(=O)cc(N)n2CCc2ccccc2)cc1 (stereo unspecified)	nt	nt	nt	-1%	nt	nt
N/C(=N\OC(=O)c1ccc(Cl)cc1)c1ccc(Cl)cc1	1%	3%	?	-10%	21*	54*
CCc1ccc2cc3c(cc2n1)C(=O)c1ccccc1-3	nt	nt	-24%	-2%	nt	nt
CCN(CC)CCC(c1cc(OC)c(OC)c(OC)c1)c1c(OC)cc(OC)c2c1OC(=O)CC2c1ccc(N(C)C)cc1 (stereo unspecified)	1%	nt	nt	nt	-1	-12
c1cc(-c2nc3cc(Cc4ccc5oc(-c6ccncc6)nc5c4)ccc3o2)ccn1	6%	0%	nt	nt	-3	-5
SMILES	Giardia FBPA inh	LmPK inhibitor	RE007 growth inh	Tb PYK inh	Cycloheximide cs	Shiga inhibitor
CCOC(=O)Cn1nc(C)c(NC(=O)COc2ccc(Cl)cc2C)c1C	nt	nt	nt	3%	nt	nt
CCOC(=O)c1sc(NC(=O)c2cc3nc(-c4ccccc4)cc(C(F)(F)F)n3n2)c(C(=O)OCC)c1C	nt	nt	nt	2%	nt	nt
N/C(=N\N=C\c1ccc(O)c(O)c1)c1nonc1N	2%	?	-7%	2%	43*	67*
O=C(Nc1ccc(Cl)cc1C(=O)N1CCOCC1)c1ccco1	0%	-2%	-6%	-19%	-3	-6
Cc1cc(C)c2c(N)c(C(=O)c3ccc(Cl)cc3)sc2n1	3%	9%	-12%	-5%	5	26
CSc1ccc(/C=N/n2nnnc2N)cc1	4%	0%	-4%	8%	27*	24
C=CCN=C1S/C(=C\c2ccc(N(C)C)cc2)C(=O)N1CC=C	2%	-2%	-27%	1%	45*	59*
CCN1C(=S)SC(=O)C1=C1C=C(C)N(CCOC)C(C)=C1	-10%	-1%	nt	nt	44*	107*
c1ccc(CN2CC[C@@H](Nc3nccn4ccnc34)C2)cc1	nt	nt	-20%	0%	nt	nt
O=C(N/N=C/c1ccc2cccc(OCc3ccccc3)c2n1)c1ccc(Br)cc1	0%	1%	28%	-4%	18*	38
COc1cccc(CN2CCN(Cc3cccc4c3OCO4)CC2CCO)c1 (stereo unspecified)	-7%	-10%	-12%	-7%	19*	47
CCC(=O)NC(=S)Nc1ccc(NC(=O)c2ccco2)c(OC)c1	-28%	-2%	-2%	13%	10	+
S=C(Nc1ccc(Br)cc1)NC1CCCC1	3%	1%	8%	-15%	42*	63*
Cc1cc(N=NC(=O)c2ccccc2O)c2ccccc2c1O	?	-10%	-15%	-9%	40*	126*
COCCN(C(=O)C1CC1)c1nnc(-c2ccc(C)cc2)s1	6%	6%	-9%	-9%	6	36
COc1ccc(NC(=O)C2Cc3ccccc3C(=O)O2)cc1 (stereo unspecified)	-7%	5%	22%	2%	12*	26
Clc1ccc(/C=C/c2ncc[nH]2)c(Cl)c1	-9%	-4%	-18%	-8%	46*	65*
O=C(O)Cc1sc(Nc2cccc3ccccc23)nc1-c1ccc(Cl)cc1	-6%	4%	26%	1%	20*	18
COc1ccc(/C=C\c2onc(C)c2S(=O)(=O)N2CCC(C(=O)Nc3ccc(F)cc3F)CC2)cc1	nt	nt	nt	2%	nt	nt
CN1CC[C@H](CN2c3ccccc3Sc3ccccc32)C1	nt	nt	nt	0%	nt	nt
CC/C(=N/NC(=O)c1ccc(Br)o1)c1ccc(Cl)cc1	0%	-2%	1%	-3%	39*	125*
O=C1C2C3C=CC(C4CC34)C2C(=O)N1/N=C/c1ccc([N+](=O)[O-])o1 (stereo unspecified)	?	10%	?	-6%	22*	16
O=C(N/N=C/c1c[nH]c2ccccc12)c1cccc(Cl)c1	2%	-7%	2%	1%	47*	46*
COc1ccc(-c2cc(C(=O)NCC3CCCO3)c3ccccc3n2)c(OC)c1 (stereo unspecified)	-13%	-1%	-10%	-2%	-3	2
Cc1cc(C)c2nc3nc(C)c(C)cc3c(N)c2c1	-8%	0%	?	0%	20	70*
COc1cccc(C=Nc2ccccc2C(=O)Nc2ccccc2)c1O	?	-2%	-16%	-4%	55*	77*

Source: PubChem BioAssay
